Among the data in PubChem BioAssay (NCI) are growth values, retold here.

What all share (experiment): NCI-60 one-dose screen, 48 h (100 = growth as untreated, 0 = no growth, -100 = all killed)
What all share (conditions): 10 µM unless noted

Assay [1] concerns NCI-H23 lung.
Assay [2] concerns NCI-H226 lung.
Assay [3] has as its system NCI-H322M lung.
Assay [4] relates to HOP-62 NSCLC.
Assay [5] deals with NCI-H460 lung.
Assay [6] relates to HOP-92 NSCLC.
Assay [7] concerns NCI-H522 lung.
Assay [8] relates to A549/ATCC NSCLC.
Assay [9] has as its system 786-0 renal.
Assay [10] has as its system COLO 205 colon.

This is part of a sample that, as a whole, favours compounds with a hit. Of some 83,000 tested, about 20% had one in any assay.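 Values shown are percent growth following 48 h exposure of cells in 96-well plates to a single concentration of compound; below 10 was considered active.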 Values without a mark were called inactive. The source made the active and inactive calls.

With `CN1CCN(Cc2ccc(NC(=O)c3[nH]ncc3Nc3ncnc4sc5c(c34)CCCC5)cc2)CC1`, the growth is -63.7% (active) in assay [1]; -51.9% (active) in assay [2]; -50.8% (active) in assay [3]; -72% (active) in assay [4]; -62.2% (active) in [5]; -21.1% (active) in assay [6]. For the same molecule, the growth in assay [7] was -76.1% (active); in assay [8] it was -58.2% (active); in assay [9], -92.2% (active); in [10] it was -93% (active).
As for `Clc1nc(Cl)c2ncn(C/C=C\Cn3cnc4c(Cl)nc(Cl)nc43)c2n1`, the growth in [1] was 9.28% (active); in [2], -59.2% (active); in assay [3], 21.4%; in assay [4], 23.4%; in [5], 3.79% (active); in assay [6], -34.2% (active). Besides, the growth was -76.7% (active) in assay [7], -7.32% (active) in [8], -9.15% (active) in [9] and -41.1% (active) in assay [10].
In the case of `Cc1cccc(C)c1N1C(c2ccccc2)=NNC12C=CC(=O)c1c(O)cccc12` (stereo not given), the growth in assay [1] is 30.6%; in [2], 94.6%; in [3], 99.3%; in [4], 39.4%; in assay [5], 98.2%; in [6] it was 115%. For the same molecule, the growth was 54.6% in [7], 62.4% in [8], 105% in assay [9] and 97.7% in assay [10].
For the molecule `COC(=O)c1ccc2c(C(=Nc3ccc(N(C)C(=O)CN4CCN(C)CC4)cc3)c3ccccc3)c(O)[nH]c2c1`, the growth in assay [1] was 67.8%; in [2] it was 47%; in [3] it was 58.8%; in [4], 38.8%; in [5], 92%; in assay [6], 18.4%. Further, the growth was 39.1% in [7], 45.8% in assay [8], 41.4% in [9] and 34% in [10].
In the case of `COCCN1CCN(Cc2ccc(-c3n[nH]c4c3C(=O)c3c(NC(=O)NN5CCOCC5)cccc3-4)cc2)CC1`, the growth in assay [1] was -33.7% (active); in assay [2] it was 6.04% (active); in assay [3], -13.1% (active); in [4], -30.7% (active); in assay [5] it was -68.7% (active); in assay [6], 39.7%. Also, the growth in assay [7] was -34.1% (active); in assay [8], -42.4% (active); in [9], 5.39% (active); in assay [10], -64.5% (active).
With `O=C1/C(=C\c2cccc(OCCCCCOc3ccc(Cl)cc3)c2)N=C2SCCCN12`, the growth was 35% in assay [1]; 60.3% in assay [2]; 101% in assay [3]; 71.1% in [4]; 60.7% in assay [5]; 48.1% in assay [6]. The growth in assay [7] is 32.6%; in assay [8], 45.5%; in [9], 72.6%; in assay [10] it was 60.1%.
On to `CCCCCCCC(=O)SCC/C=C/[C@@H]1CC(=O)NCc2cccc(n2)C2=N[C@@](C)(CS2)C(=O)N[C@@H](C(C)C)C(=O)N1`, for which the growth was 41.7% in assay [1]; 68.9% in assay [2]; 15.6% in assay [3]; 12.3% in assay [4]; 20% in [5]; 38% in assay [6]. Moreover, the growth was -1.71% (active) in assay [7], 15.4% in assay [8], 54% in assay [9] and -41.6% (active) in assay [10].
Take `Cc1nc2cc(-c3nn(C(C)C)c4ncnc(N)c34)ccc2o1`: the growth in [1] was -0.166% (active); in assay [2] it was -20.5% (active); in assay [3], -23.2% (active); in [4] it was -36.3% (active); in [5], 3.28% (active); in assay [6], -40.4% (active). Further, the growth in [7] is -11.5% (active); in assay [8] it was -29.2% (active); in assay [9] it was -29.5% (active); in assay [10], -24.9% (active).
Take `COc1cc(N2CCC(N(C)C)CC2)ccc1Nc1ncc(Cl)c(Nc2ccccc2P(C)(C)=O)n1`: the growth is 5.53% (active) in assay [1]; -44.3% (active) in [2]; -9.57% (active) in assay [3]; -4.93% (active) in assay [4]; 7% (active) in assay [5]; -60.2% (active) in assay [6]. In addition, the growth in assay [7] is -39.4% (active); in assay [8], -35.8% (active); in assay [9], -20.6% (active); in [10], -62.7% (active).
On to `COC(=O)C1=C(C(=O)OC)C23C=C(C)C1C2=C(C)C1(CC1)[C@@](C)(O)C3=O` (stereo not given in full), for which the growth in assay [1] was -20.9% (active); in [2], -34.8% (active); in assay [3], -9.66% (active); in [4], -21.7% (active); in assay [5], 0.847% (active); in assay [6] it was -19.3% (active). In addition, the growth in assay [7] is -11% (active); in assay [8], 1.39% (active); in [9] it was -20.6% (active); in assay [10], -51.9% (active).
With `O=C(c1ccc(F)c(F)c1Nc1ccc(I)cc1F)N1CC(O)([C@@H]2CCCCN2)C1`, the growth in assay [1] is 13.9%; in assay [2], 39.4%; in assay [3] it was 13.5%; in [4] it was 17.7%; in assay [5], 18.8%; in assay [6], -47.8% (active). Also, the growth was 18.8% in [7], 14.2% in assay [8], 29.1% in assay [9] and -63.9% (active) in [10].
As for `COc1ccc(Cc2cc(-c3ccccc3C)n[nH]c2=O)cc1`, the growth in assay [1] is 98.6%; in assay [2], 87.3%; in assay [3], 129%; in assay [4], 97.8%; in [5], 105%; in assay [6], 22.7%. The growth in [7] was 105%; in assay [8], 99.9%; in [9] it was 105%; in assay [10], 100%.
Consider `C=CCN(/C=C1/C(=O)O[C@H](COC)[C@@]2(C)C1=C(O)C(=O)C1=C2[C@H](OC(C)=O)C[C@]2(C)C(=O)CC[C@@H]12)CC=C`, for which the growth is 36.7% in assay [1]; 24% in assay [2]; -15.1% (active) in [3]; 16.5% in assay [4]; 11.2% in [5]; -3.58% (active) in [6]. The growth in [7] was 13.5%; in assay [8] it was 4.59% (active); in assay [9] it was 4.54% (active); in assay [10], 17.7%.
As for `Oc1ccc(C(c2ccc(O)cc2)C(Cl)(Cl)Cl)cc1`, the growth was 99.8% in assay [1]; 104% in assay [2]; 98.2% in assay [3]; 107% in assay [4]; 98.2% in assay [5]; 56.1% in assay [6]. Moreover, the growth in assay [7] is 83.2%; in assay [8], 89.2%; in assay [9], 102%; in assay [10], 104%.
Turning to `C#Cc1cccc(Nc2ncnc3cc(OC)c(OCCCCCCC(=O)NO)cc23)c1`, the growth in [1] was -31.4% (active); in [2], -10.9% (active); in [3], -8.88% (active); in [4], -37.5% (active); in assay [5] it was 1.24% (active); in [6], -26.4% (active). Besides, the growth in [7] is -58.2% (active); in assay [8] it was -32.8% (active); in assay [9] it was -15.4% (active); in assay [10], -65% (active).
Consider `Cc1cc(O)c2c(c1)C1OC(=O)CCCCCN1C1=C2C(=O)c2cccc(OC3CC(O)C(O)C(C)O3)c2C1=O` (stereo not given), for which the growth in assay [1] is 79.8%; in [2], 118%; in [3], 94.7%; in [4] it was 123%; in assay [5] it was 65.3%; in assay [6] it was 134%. Besides, the growth in [7] was 34.1%; in assay [8], 59.9%; in assay [9], 101%; in assay [10], 53.3%.
With `NC(=O)Nc1cc(-c2cccc(F)c2)sc1C(=O)N[C@H]1CCCNC1`, the growth in assay [1] is -15.3% (active); in assay [2], 6.7% (active); in assay [3], -17.8% (active); in assay [4] it was -39.2% (active); in assay [5], -21.6% (active); in [6], -69.2% (active). Further, the growth was -19.2% (active) in assay [7], -35.4% (active) in assay [8], -82.8% (active) in [9] and -65.3% (active) in assay [10].
`c1cc(OCCN2CCCCC2)cc(-c2n[nH]c3ccc(-c4ncn[nH]4)cc23)c1`: the growth in [1] was 43.8%; in [2], 61.6%; in assay [3] it was 37.6%; in [4], 60.6%; in assay [5] it was 66%; in assay [6], 44.8%. Moreover, the growth in assay [7] was 36.8%; in assay [8], 63.8%; in [9], 79.9%; in [10] it was 6.03% (active).
Consider `O=C(COc1ccc(/C=C2\Cc3ccc(Cl)cc3C2=O)cc1)Nc1nccs1`, for which the growth in [1] is 88.9%; in assay [2] it was 98.4%; in assay [3], 118%; in [4], 101%; in [5], 95.2%; in [6], 77.5%. Moreover, the growth in assay [7] is -7.85% (active); in assay [8], 83.7%; in assay [9] it was 95.8%; in assay [10] it was 124%.
In the case of `O=C(Nc1nc2cccc(-c3ccc(CN4CCS(=O)(=O)CC4)cc3)n2n1)C1CC1`, the growth in assay [1] is 65.2%; in assay [2], 55.9%; in [3], 87.6%; in assay [4], 57.3%; in assay [5], 5.79% (active); in [6], 96.3%. The growth is 6.67% (active) in assay [7], 60.1% in [8], 85.5% in assay [9] and 59.5% in assay [10].
`CN(N)c1nc2sc3c(c2c(=O)[nH]1)CCCC3`: the growth in [1] was 93.5%; in [2] it was 101%; in assay [3] it was 96.9%; in [4], 76.6%; in assay [5], 104%; in [6], 107%. Besides, the growth in assay [7] was 89.2%; in assay [8] it was 81.1%; in [9], 98.2%; in [10], 100%.
For `O=C(CNc1nnc(-c2ccc(Cl)cc2)o1)Nc1ccc(-c2nc3ccccc3s2)cc1`, the growth in assay [1] was 88.7%; in [2] it was 82.9%; in assay [3] it was 95.1%; in assay [4], 107%; in assay [5], 99.7%; in [6] it was 87.9%. Moreover, the growth in [7] is 77.1%; in assay [8], 95.8%; in [9] it was 101%; in assay [10], 104%.
On to `O=C(NC1CCNCC1)c1[nH]ncc1NC(=O)c1c(Cl)cccc1Cl`, for which the growth in assay [1] was -12.1% (active); in assay [2] it was 0.903% (active); in [3] it was 5.64% (active); in [4], -18.5% (active); in [5] it was 8.4% (active); in assay [6] it was -6.06% (active). Further, the growth in assay [7] was -23% (active); in assay [8], 8.09% (active); in [9], 2.33% (active); in [10], -35.9% (active).
For `C[N+](C)(CCOC(c1ccccc1)c1ccccc1)CC(=O)OCc1ccccc1`, the growth is 101% in [1]; 91.8% in assay [2]; 90.6% in [3]; 97.8% in [4]; 110% in assay [5]; 106% in [6]. Moreover, the growth in [7] is 93.8%; in [8], 102%; in assay [9], 105%; in assay [10], 103%.
Turning to `CCN(CC)CCOc1ccc(/C(=C(\C)c2ccc(Cl)cc2)c2ccc(Cl)cc2)cc1`, the growth in assay [1] is 60.7%; in assay [2], 102%; in assay [3], 87.3%; in [4], 95.2%; in [5], 36.4%; in [6] it was 80.5%. The growth in assay [7] was 81.7%; in assay [8], 45.2%; in assay [9] it was 60.2%; in assay [10], 8.85% (active).
`CC[C@@H]1C(=O)N(C)c2cnc(Nc3ccc(C(=O)NC4CCC(N5CCN(CC6CC6)CC5)CC4)cc3OC)nc2N1C(C)C` (stereo not given in full): the growth is -1.19% (active) in [1]; 49.7% in assay [2]; 23.3% in [3]; -29.7% (active) in assay [4]; 1.14% (active) in [5]; 20.7% in [6]. For the same molecule, the growth was -52.8% (active) in assay [7], -6.16% (active) in assay [8], -80.2% (active) in assay [9] and -61.9% (active) in [10].
